# Test results from PubChem BioAssay (EPA / NIEHS).
# Activity calls are given as the source filed them. Rule for the calls: active = hit-call score of the fitted dose curve at least 0.9, where 1 is the maximum; inactive = score below 0.9.
# Experiments:
# [1] = ATG_ISRE_CIS: Attagene CIS-FACTORIAL HepG2 Assay for human Interferon Regulatory Factor 1 (IRF1) binding to an Interferon-Stimulated Response Element (ISRE) (AID 2282948); conditions: HepG2 ISRE cis-reporter (Attagene), mRNA transcription readout; actives raise or lower the signal
# Summary of the method: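 Quantitation relies on labelled RT-PCR fragments separated by capillary electrophoresis. Human HepG2 cells bearing cis-promoter reporter constructs were treated 24 h; DMSO served as baseline for bidirectional fitting.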
# [2] = ATG_M_32_CIS: Attagene CIS-FACTORIAL HepG2 Assay for M32 Transcription Factor (Internal Marker) (AID 2282949); conditions: HepG2 Attagene cis-factorial M32 reporter, mRNA; actives raise or lower the signal;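 note: background control marker of the multiplexed CIS panel rather than a real target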
# Summary of the method: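 Fluorescent capillary electrophoresis peaks of HpaI-digested, FAM-labelled RT-PCR reporter products give the signal. Source: transiently transfected human liver HepG2 cells, 24 h after chemical dosing; bidirectional fitting against DMSO.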
# [3] = ATG_M_06_CIS: Attagene CIS-FACTORIAL HepG2 Assay for M06 Transcription Factor (Internal Marker) (AID 2282950); conditions: HepG2 Attagene CIS-FACTORIAL M06 internal marker reporter; actives raise or lower the signal
# Summary of the method: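 One of many multiplexed endpoints: HepG2 reporter mRNA after 24 h dosing, detected by RT-PCR and capillary electrophoresis fluorescence; gain or loss of signal analysed against DMSO.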
# [4] = target: Hypoxia-inducible factor 1-alpha (Homo sapiens) (UniProt Q16665); test: ATG_HIF1a_CIS: Attagene CIS-FACTORIAL HepG2 Assay for human Hypoxia Inducible Factor 1 (HIF1A) (AID 2282951); conditions: HepG2 Attagene cis-factorial HIF1a reporter transcription; actives raise or lower the signal
# Summary of the method: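 Dosed 24 h, transfected HepG2 cells yielded total RNA whose reporter transcripts were RT-PCR-amplified and sized by capillary electrophoresis using fluorescent labelling; DMSO defined baseline, with gain and loss of signal both fitted.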
# [5] = target: Hepatocyte nuclear factor 6 (Homo sapiens) (UniProt Q9UBC0); test: ATG_HNF6_CIS: Attagene CIS-FACTORIAL HepG2 Assay for human Hepatocyte Nuclear Factor 6 (HNF6) (AID 2282952); conditions: HepG2 Attagene cis-factorial HNF6 reporter transcription; actives raise or lower the signal
# Summary of the method: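 HepG2 cells transiently transfected with cis-element-driven multiplexed reporter units measuring endogenous transcription factor activity. After 24 h exposure, reporter mRNA quantified by RT-PCR, FAM-labelled fragments and capillary electrophoresis; bidirectional fitting versus DMSO.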
# [6] = target: Heat shock factor protein 1 (Homo sapiens) (UniProt Q00613); test: ATG_HSE_CIS: Attagene CIS-FACTORIAL HepG2 Assay for human Heat Shock Transcription Factor 1 (HSE) (AID 2282953); conditions: HepG2 HSE cis-reporter, Attagene RNA transcription; actives raise or lower the signal
# Summary of the method: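 Using HepG2 with transfected cis-driven reporter constructs, compound effects on endogenous factor activity are scored as reporter mRNA change at 24 h. Detection: RT-PCR, HpaI digestion, capillary electrophoresis; bidirectional fitting to DMSO.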
# [7] = ATG_MRE_CIS: Attagene CIS-FACTORIAL HepG2 Assay for human Metal Responsive Element (MRE) (AID 2282954); conditions: HepG2 MRE cis-reporter transcription, Attagene multiplex; actives raise or lower the signal
# Summary of the method: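 Transient MRTU transfection of HepG2 (FuGene 6); 24 h dosing; total RNA → oligo(dT) RT, PCR, 6-FAM primer extension, HpaI cut, CE. Bidirectional fit vs DMSO.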
# [8] = ATG_PBREM_CIS: Attagene CIS-FACTORIAL HepG2 Assay for human Phenobarbital-responsive Enhancer Module (PBREM) (AID 2282955); conditions: HepG2 PBREM cis-reporter, Attagene multiplexed transcription; actives raise or lower the signal
# Summary of the method: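 Transfected liver-derived HepG2 cells exposed 24 h; PBREM reporter transcript quantified via RT-PCR and capillary electrophoresis, with activity in either direction referenced to DMSO.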
# [9] = target: Paired box protein Pax-6 (Homo sapiens) (UniProt P26367); test: ATG_Pax6_CIS: Attagene CIS-FACTORIAL HepG2 Assay for human Paired Box 6 (PAX6) (AID 2282956); conditions: HepG2 CIS-FACTORIAL PAX6 reporter transcription, RNA readout; actives raise or lower the signal
# Summary of the method: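 After twenty-four hours of chemical exposure, transfected HepG2 cells are harvested for RNA. Cis-promoter reporter transcripts are amplified, fluorescently labelled and sized by capillary electrophoresis, with gain and loss of signal scored against DMSO.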
# [10] = ATG_PXRE_CIS: Attagene CIS-FACTORIAL HepG2 Assay for human Pregnane X Receptor Element (PXRE) (AID 2282957); conditions: HepG2 Attagene CIS-FACTORIAL PXRE reporter, mRNA; actives raise or lower the signal
# Summary of the method: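 HepG2 cells transiently transfected with cis-element-driven multiplexed reporter units; after 24 h chemical exposure, reporter mRNA measured by RT-PCR, 6-FAM labelling, HpaI digestion and capillary electrophoresis. Bidirectional fitting relative to DMSO.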
# [11] = ATG_PPRE_CIS: Attagene CIS-FACTORIAL HepG2 Assay for human Peroxisome Proliferator-activated Response Element (PPRE) (AID 2282958); conditions: HepG2 PPRE cis-element reporter, Attagene transcription factor profiling; actives raise or lower the signal
# Summary of the method: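 Measured endpoint: PPRE-controlled reporter mRNA, detected by RT-PCR and capillary electrophoresis fluorescence, from transiently transfected HepG2 cells 24 h after dosing. Curves fitted in both directions using DMSO baseline.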
# [12] = ATG_RORE_CIS: Attagene CIS-FACTORIAL HepG2 Assay for human RAR-related Orphan Receptor Element (RORE) (AID 2282959); conditions: HepG2 Attagene cis-factorial RORE reporter, mRNA; actives raise or lower the signal
# Summary of the method: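 Transiently transfected HepG2 reporter cells were treated 24 h. Reporter transcripts were detected by RT-PCR and capillary electrophoresis, with bidirectional fitting against DMSO.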
# [13] = ATG_Sox_CIS: Attagene CIS-FACTORIAL HepG2 Assay for human SRY-box transcription factor (SOX) (AID 2282960); conditions: HepG2 Attagene cis-factorial SOX reporter, mRNA; actives raise or lower the signal
# Summary of the method: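 Gain- or loss-of-signal endpoint, fitted bidirectionally with DMSO as negative control. Based on reporter mRNA from transfected HepG2 cells harvested 24 h post-treatment and quantified via RT-PCR and capillary electrophoresis.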
# [14] = ATG_SREBP_CIS: Attagene CIS-FACTORIAL HepG2 Assay for human Sterol Regulatory Element Binding (SREBP) (AID 2282962); conditions: HepG2 Attagene cis-factorial SREBP reporter, mRNA; actives raise or lower the signal
# Summary of the method: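 Twenty-four hours after chemical dosing of transfected HepG2 cultures, reporter RNA was converted to cDNA, amplified, end-labelled with 6-FAM and resolved by capillary electrophoresis. Responses were fitted relative to DMSO.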
# [15] = target: Signal transducer and activator of transcription 3 (Homo sapiens) (UniProt P40763); test: ATG_STAT3_CIS: Attagene CIS-FACTORIAL HepG2 Assay for human Signal Transducer and Activator of Transcription 3 (STAT3) (AID 2282963); conditions: HepG2, Attagene cis-factorial STAT3 reporter transcription; actives raise or lower the signal
# Summary of the method: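 Endogenous STAT3-responsive cis-element activity was read in transiently transfected HepG2 cells after 24 h treatment. Reporter transcripts were quantified via RT-PCR and capillary electrophoresis, with DMSO as negative control and bidirectional curve fitting.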
# [16] = ATG_TA_CIS: Attagene CIS-FACTORIAL HepG2 Assay for human TA Basal Promoter (AID 2282964); conditions: HepG2 Attagene CIS-factorial TA basal promoter reporter; actives raise or lower the signal
# Summary of the method: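 Transient MRTU transfection of HepG2 preceded 24 h compound exposure. Reporter mRNA levels were then read by RT-PCR with capillary electrophoresis, and this background-control endpoint was fitted bidirectionally to DMSO.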
# [17] = ATG_TCF_b_cat_CIS: Attagene CIS-FACTORIAL HepG2 Assay for human T-Cell-Factor with beta-catenin (TCF/b-cat) (AID 2282965); conditions: HepG2 TCF/beta-catenin cis-reporter transcription, actives raise or lower the signal
# Summary of the method: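 Endogenous TCF/LEF activity read as reporter transcript level via RT-PCR and capillary electrophoresis fluorescence in transfected HepG2, 24 h exposure; gain or loss of signal fitted against DMSO controls.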
# [18] = ATG_TAL_CIS: Attagene CIS-FACTORIAL HepG2 Assay for human TAL Basal Promoter (AID 2282966); conditions: HepG2 Attagene cis-factorial TAL promoter reporter; actives raise or lower the signal;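 note: background control endpoint measuring basal TAL promoter reporter mRNA not a specific factor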
# Summary of the method: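 HepG2 cells transiently transfected with multiplexed cis-promoter reporter units, dosed 24 h. Reporter mRNA quantified by RT-PCR, 6-FAM labelling, HpaI digestion and capillary electrophoresis; TAL basal promoter serves as background control, fitted bidirectionally versus DMSO.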
# [19] = ATG_TGFb_CIS: Attagene CIS-FACTORIAL HepG2 Assay for human Transforming Growth Factor (TGF) (AID 2282967); conditions: HepG2 Attagene CIS TGFb reporter, mRNA transcription; actives raise or lower the signal
# Summary of the method: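 After a 24-hour incubation with compound, transfected HepG2 cells were lysed for RNA; reporter cDNA was amplified, fluorescently end-labeled and separated by CE. DMSO served as baseline for bidirectional fits.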
# [20] = target: Transcription factor Sp1 (Homo sapiens) (UniProt P08047); test: ATG_Sp1_CIS: Attagene CIS-FACTORIAL HepG2 Assay for human Specificity Protein 1 (Sp1) (AID 2282961); conditions: HepG2 Sp1 cis-reporter transcription, actives raise or lower the signal
# Summary of the method: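 Endpoint reflects endogenous Sp1 transcriptional activity, not an exogenous fusion protein: HepG2 cells with transfected cis-regulated reporters, 24 h dosing, RT-PCR/capillary electrophoresis mRNA read-out, DMSO-normalised bidirectional fit.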
# Sequence of Heat shock factor protein 1 (Homo sapiens) (Q00613 whole entry, looked up): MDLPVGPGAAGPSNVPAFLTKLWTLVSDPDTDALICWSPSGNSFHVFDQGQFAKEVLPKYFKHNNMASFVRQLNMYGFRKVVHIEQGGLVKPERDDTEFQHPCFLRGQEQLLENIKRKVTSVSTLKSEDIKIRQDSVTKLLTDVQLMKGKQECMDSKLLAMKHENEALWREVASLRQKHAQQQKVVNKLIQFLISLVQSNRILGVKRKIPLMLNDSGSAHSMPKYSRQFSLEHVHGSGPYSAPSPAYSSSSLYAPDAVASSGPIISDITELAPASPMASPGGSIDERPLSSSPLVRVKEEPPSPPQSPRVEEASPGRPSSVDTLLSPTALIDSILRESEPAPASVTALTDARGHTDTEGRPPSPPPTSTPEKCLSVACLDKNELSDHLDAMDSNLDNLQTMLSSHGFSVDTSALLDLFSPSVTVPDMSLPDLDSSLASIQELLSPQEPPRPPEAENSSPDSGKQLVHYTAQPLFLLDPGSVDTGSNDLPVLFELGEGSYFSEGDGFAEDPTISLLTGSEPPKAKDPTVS
# Sequence of Paired box protein Pax-6 (Homo sapiens) (P26367 whole entry, looked up): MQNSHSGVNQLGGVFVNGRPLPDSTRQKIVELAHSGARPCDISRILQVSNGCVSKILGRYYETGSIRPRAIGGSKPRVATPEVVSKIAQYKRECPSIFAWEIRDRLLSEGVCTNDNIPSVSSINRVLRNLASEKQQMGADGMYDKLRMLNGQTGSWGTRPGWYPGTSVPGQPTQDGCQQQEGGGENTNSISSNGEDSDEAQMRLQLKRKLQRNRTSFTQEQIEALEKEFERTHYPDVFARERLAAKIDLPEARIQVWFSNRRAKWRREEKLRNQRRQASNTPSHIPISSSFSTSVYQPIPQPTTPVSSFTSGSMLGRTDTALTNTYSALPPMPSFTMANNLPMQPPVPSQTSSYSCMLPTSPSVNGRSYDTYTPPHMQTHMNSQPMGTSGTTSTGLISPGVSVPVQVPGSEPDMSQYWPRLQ
# Sequence of Hypoxia-inducible factor 1-alpha (Homo sapiens) (Q16665 whole entry, looked up): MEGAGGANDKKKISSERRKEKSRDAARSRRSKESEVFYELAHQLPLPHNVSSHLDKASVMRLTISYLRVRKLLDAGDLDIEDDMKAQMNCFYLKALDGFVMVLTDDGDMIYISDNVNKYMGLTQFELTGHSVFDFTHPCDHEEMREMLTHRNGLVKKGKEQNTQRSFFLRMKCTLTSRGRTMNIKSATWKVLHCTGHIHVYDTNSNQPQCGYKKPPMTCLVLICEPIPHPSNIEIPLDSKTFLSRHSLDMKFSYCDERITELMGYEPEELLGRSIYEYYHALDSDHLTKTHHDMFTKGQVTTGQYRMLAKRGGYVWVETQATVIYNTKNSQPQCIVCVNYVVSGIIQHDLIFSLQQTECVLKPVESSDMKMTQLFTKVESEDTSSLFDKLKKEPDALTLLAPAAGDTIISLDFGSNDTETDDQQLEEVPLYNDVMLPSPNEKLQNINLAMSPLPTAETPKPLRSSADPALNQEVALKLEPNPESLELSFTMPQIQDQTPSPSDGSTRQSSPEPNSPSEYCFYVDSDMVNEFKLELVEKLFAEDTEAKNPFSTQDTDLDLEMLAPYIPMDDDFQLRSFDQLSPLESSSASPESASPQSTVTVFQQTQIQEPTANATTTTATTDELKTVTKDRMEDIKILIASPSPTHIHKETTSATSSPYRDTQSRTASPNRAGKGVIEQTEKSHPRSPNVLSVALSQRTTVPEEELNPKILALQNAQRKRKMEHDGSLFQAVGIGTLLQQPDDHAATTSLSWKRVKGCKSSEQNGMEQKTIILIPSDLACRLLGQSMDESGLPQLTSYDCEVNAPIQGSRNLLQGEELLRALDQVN
# Sequence of Transcription factor Sp1 (Homo sapiens) (P08047 whole entry, looked up, the tested form may be a part): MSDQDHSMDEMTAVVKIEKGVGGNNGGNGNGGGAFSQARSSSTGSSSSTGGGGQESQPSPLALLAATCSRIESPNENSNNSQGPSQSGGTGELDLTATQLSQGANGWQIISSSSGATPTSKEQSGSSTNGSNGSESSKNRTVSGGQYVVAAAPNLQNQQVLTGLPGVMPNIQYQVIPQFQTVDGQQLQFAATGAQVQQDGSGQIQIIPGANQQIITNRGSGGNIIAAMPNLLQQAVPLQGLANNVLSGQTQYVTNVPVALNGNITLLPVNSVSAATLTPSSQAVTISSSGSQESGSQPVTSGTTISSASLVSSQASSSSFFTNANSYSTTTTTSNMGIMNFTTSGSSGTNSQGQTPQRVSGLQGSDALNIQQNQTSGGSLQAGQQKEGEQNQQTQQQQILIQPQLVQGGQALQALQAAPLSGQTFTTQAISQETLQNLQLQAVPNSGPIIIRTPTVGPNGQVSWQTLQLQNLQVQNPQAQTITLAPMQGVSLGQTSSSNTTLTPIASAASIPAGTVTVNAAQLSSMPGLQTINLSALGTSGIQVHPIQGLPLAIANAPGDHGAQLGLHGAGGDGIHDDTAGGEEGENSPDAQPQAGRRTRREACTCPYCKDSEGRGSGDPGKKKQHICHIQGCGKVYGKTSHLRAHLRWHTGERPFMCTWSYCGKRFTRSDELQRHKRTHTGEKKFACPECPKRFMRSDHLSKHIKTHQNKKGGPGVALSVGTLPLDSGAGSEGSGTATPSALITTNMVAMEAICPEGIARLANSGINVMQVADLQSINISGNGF
# Sequence of Hepatocyte nuclear factor 6 (Homo sapiens) (Q9UBC0 whole entry, looked up, the tested form may be a part): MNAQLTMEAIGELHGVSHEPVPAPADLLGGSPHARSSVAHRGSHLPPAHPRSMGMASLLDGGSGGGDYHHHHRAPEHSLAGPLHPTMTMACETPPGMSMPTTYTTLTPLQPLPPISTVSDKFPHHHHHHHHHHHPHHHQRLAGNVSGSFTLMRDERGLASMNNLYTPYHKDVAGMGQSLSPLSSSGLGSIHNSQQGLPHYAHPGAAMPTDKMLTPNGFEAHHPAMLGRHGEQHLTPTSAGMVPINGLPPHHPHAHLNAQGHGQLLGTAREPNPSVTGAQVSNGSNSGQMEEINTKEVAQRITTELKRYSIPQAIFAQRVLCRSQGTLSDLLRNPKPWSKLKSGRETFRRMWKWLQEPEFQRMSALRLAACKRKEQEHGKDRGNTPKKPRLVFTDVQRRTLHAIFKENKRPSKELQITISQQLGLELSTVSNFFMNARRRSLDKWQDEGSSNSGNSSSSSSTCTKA
# Sequence of Signal transducer and activator of transcription 3 (Homo sapiens) (P40763 whole entry, looked up): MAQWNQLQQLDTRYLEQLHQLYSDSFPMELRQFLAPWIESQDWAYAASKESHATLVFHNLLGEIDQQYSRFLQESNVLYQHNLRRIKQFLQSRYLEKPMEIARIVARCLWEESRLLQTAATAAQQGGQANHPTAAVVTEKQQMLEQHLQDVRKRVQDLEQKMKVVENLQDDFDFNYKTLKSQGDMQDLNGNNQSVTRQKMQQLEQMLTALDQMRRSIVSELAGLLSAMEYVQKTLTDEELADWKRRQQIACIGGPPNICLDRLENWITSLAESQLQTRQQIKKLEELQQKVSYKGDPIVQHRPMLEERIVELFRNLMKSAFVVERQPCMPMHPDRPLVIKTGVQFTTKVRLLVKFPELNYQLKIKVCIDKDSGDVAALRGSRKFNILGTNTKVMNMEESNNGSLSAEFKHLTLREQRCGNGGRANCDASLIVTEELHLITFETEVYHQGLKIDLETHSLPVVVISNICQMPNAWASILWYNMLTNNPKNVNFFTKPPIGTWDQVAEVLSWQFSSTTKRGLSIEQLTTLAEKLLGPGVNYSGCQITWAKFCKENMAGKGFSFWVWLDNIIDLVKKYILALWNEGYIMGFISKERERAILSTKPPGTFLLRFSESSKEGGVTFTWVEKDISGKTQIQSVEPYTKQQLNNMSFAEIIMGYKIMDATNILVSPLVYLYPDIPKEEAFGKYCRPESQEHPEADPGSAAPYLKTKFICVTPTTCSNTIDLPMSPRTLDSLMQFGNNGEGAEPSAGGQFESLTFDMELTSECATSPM
smiles,measurement,setting,value
Cc1ccccc1OCC(=O)O,outcome,[1],inactive
same,outcome,[2],inactive
same,outcome,[3],inactive
same,outcome,[4],inactive
same,outcome,[5],inactive
same,outcome,[6],inactive
same,outcome,[7],inactive
same,outcome,[8],inactive
same,outcome,[9],inactive
same,outcome,[10],inactive
same,outcome,[11],inactive
same,outcome,[12],inactive
same,outcome,[13],inactive
same,outcome,[14],inactive
same,outcome,[15],inactive
same,outcome,[16],inactive
same,outcome,[17],inactive
same,outcome,[18],inactive
same,outcome,[19],inactive
CCOC=C(C(=O)OCC)C(=O)OCC,outcome,[1],inactive
same,outcome,[2],inactive
same,outcome,[3],inactive
same,outcome,[4],inactive
same,outcome,[5],inactive
same,outcome,[6],inactive
same,outcome,[7],inactive
same,outcome,[8],inactive
same,outcome,[9],inactive
same,AC50,[10],27.6 µM (active)
same,outcome,[12],inactive
same,outcome,[13],inactive
same,outcome,[20],inactive
same,outcome,[14],inactive
same,outcome,[15],inactive
same,outcome,[16],inactive
same,outcome,[17],inactive
same,outcome,[18],inactive
same,outcome,[19],inactive
COC(O)c1ccccc1 (stereo unspecified),outcome,[1],inactive
same,outcome,[2],inactive
same,outcome,[3],inactive
same,outcome,[4],inactive
same,outcome,[5],inactive
same,outcome,[6],inactive
same,outcome,[7],inactive
same,outcome,[8],inactive
same,outcome,[9],inactive
same,AC50,[10],75.1 µM (active)
same,outcome,[12],inactive
same,outcome,[13],inactive
same,outcome,[20],inactive
same,outcome,[14],inactive
same,outcome,[15],inactive
same,outcome,[16],inactive
same,outcome,[17],inactive
same,outcome,[18],inactive
same,outcome,[19],inactive
OCC(CO)(CBr)CBr,outcome,[1],inactive
same,outcome,[2],inactive
same,outcome,[3],inactive
same,outcome,[4],inactive
same,outcome,[5],inactive
same,outcome,[6],inactive
same,outcome,[7],inactive
same,outcome,[9],inactive
same,outcome,[10],inactive
same,outcome,[11],inactive
same,outcome,[12],inactive
same,outcome,[13],inactive
same,outcome,[20],inactive
same,outcome,[14],inactive
same,outcome,[15],inactive
same,outcome,[16],inactive
same,outcome,[17],inactive
same,outcome,[18],inactive
same,outcome,[19],inactive
O=C1OC(=O)C(F)(F)C1(F)F,outcome,[1],inactive
same,outcome,[2],inactive
same,outcome,[3],inactive
same,outcome,[4],inactive
same,outcome,[5],inactive
same,outcome,[6],inactive
same,outcome,[7],inactive
same,outcome,[8],inactive
same,outcome,[9],inactive
same,outcome,[10],inactive
same,outcome,[12],inactive
same,outcome,[13],inactive
same,outcome,[20],inactive
same,outcome,[14],inactive
same,outcome,[15],inactive
same,outcome,[16],inactive
same,outcome,[17],inactive
same,outcome,[18],inactive
same,outcome,[19],inactive
CN(CCO)S(=O)(=O)C(F)(F)C(F)(F)C(F)(F)C(F)(F)C(F)(F)C(F)(F)C(F)(F)C(F)(F)F,outcome,[1],inactive
same,outcome,[2],inactive
same,outcome,[3],inactive
same,outcome,[4],inactive
same,outcome,[5],inactive
same,outcome,[6],inactive
same,outcome,[7],inactive
same,outcome,[8],inactive
same,outcome,[9],inactive
same,outcome,[10],inactive
same,outcome,[11],inactive
same,outcome,[12],inactive
same,outcome,[14],inactive
same,outcome,[15],inactive
same,outcome,[16],inactive
same,outcome,[17],inactive
same,outcome,[18],inactive
same,outcome,[19],inactive
Oc1c(Cl)cc(Cl)cc1Sc1cc(Cl)cc(Cl)c1O,outcome,[1],inactive
same,outcome,[2],inactive
same,outcome,[3],inactive
same,outcome,[4],inactive
same,outcome,[5],inactive
same,AC50,[6],18.3 µM (active)
same,AC50,[7],11.5 µM (active)
same,outcome,[8],inactive
same,outcome,[9],inactive
same,AC50,[10],3.03 µM (active)
same,AC50,[11],1.52 µM (active)
same,AC50,[12],2.56 µM (active)
same,outcome,[14],inactive
same,outcome,[15],inactive
same,outcome,[16],inactive
same,outcome,[17],inactive
same,outcome,[18],inactive
same,outcome,[19],inactive
